Reference: PMC5540273 (PLoS ONE, 2017)

Tests used:
Settings in all cases: concentration: 1 μM, replicates: in singlicate; n = 1
DAPK2 = system: DAPK2
DAPK3 = system: DAPK3
DCAMKL1 = system: T1, DCAMKL1
T1 construct: gene DCLK1

DCAMKL2 = system: T2, DCAMKL2
T2 construct: gene DCLK2

DCAMKL3 = system: T3, DCAMKL3
T3 construct: gene DCLK3

DDR1 = system: DDR1
DDR2 = system: DDR2
DLK = system: T4, DLK
T4 construct: gene MAP3K12

DMPK2 = system: T5, DMPK2
T5 construct: gene CDC42BPG

DMPK = system: DMPK
DRAK1 = system: T6, DRAK1
T6 construct: gene STK17A

DRAK2 = system: T7, DRAK2
T7 construct: gene STK17B

DYRK1A = system: DYRK1A
DYRK1B = system: DYRK1B
DYRK2 = system: DYRK2
EGFR = system: EGFR
EIF2AK1 = system: EIF2AK1
EPHA1 = system: EPHA1
EPHA2 = system: EPHA2
EPHA3 = system: EPHA3
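Also: KINOMEscan kinase panel screen.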

Row | SMILES | %Inh (DAPK2) | %Inh (DAPK3) | %Inh (DCAMKL1) | %Inh (DCAMKL2) | %Inh (DCAMKL3) | %Inh (DDR1) | %Inh (DDR2) | %Inh (DLK) | %Inh (DMPK2) | %Inh (DMPK) | %Inh (DRAK1) | %Inh (DRAK2) | %Inh (DYRK1A) | %Inh (DYRK1B) | %Inh (DYRK2) | %Inh (EGFR) | %Inh (EIF2AK1) | %Inh (EPHA1) | %Inh (EPHA2) | %Inh (EPHA3)
1 | Nc1nc(-c2nccs2)c(-c2ccnc3ccccc23)s1 [GW693542] | 0% | 10% | 13% | 0% | 6% | 9% | 5% | 33% | 6% | 100% | 9% | 0% | 20% | 25% | 7% | 26% | 3% | 5% | 3% | 0%
2 | CCn1c(-c2cccnc2O)nc2cnccc21 [SB-736715] | 0% | 0% | 0% | 3% | 0% | 0% | 0% | 19% | 0% | 0% | 0% | 0% | 0% | 54% | 0% | 7% | 0% | 0% | 0% | 0%
3 | CC(C)(C)c1ccc(C(=O)Nc2cn3cc(Cl)ccc3n2)cc1 | 0% | 3% | 15% | 0% | 18% | 0% | 20% | 0% | 0% | 0% | 5% | 20% | 47% | 65% | 0% | 0% | 0% | 0% | 0% | 65%
4 | CN1C(=O)C(Nc2ccc(Cl)c(C(=O)O)c2)=C(c2ccc(Cl)cc2)C1=O [SB-404290] | 9% | 14% | 0% | 6% | 10% | 0% | 0% | 0% | 0% | 0% | 0% | 0% | 2% | 0% | 0% | 0% | 0% | 5% | 0% | 18%
5 | Cc1c(Cn2ccn3c(=O)cc(N4CCOCC4)nc23)cccc1C(F)(F)F [GSK2289044] | 12% | 12% | 3% | 0% | 13% | 0% | 8% | 0% | 0% | 64% | 0% | 0% | 10% | 21% | 14% | 40% | 2% | 9% | 13% | 27%
6 | CCn1c(-c2ccccn2)nc2cnccc21 [SB-736398] | 0% | 13% | 5% | 0% | 0% | 0% | 39% | 53% | 0% | 0% | 5% | 8% | 19% | 11% | 0% | 15% | 0% | 21% | 6% | 0%
7 | Cn1ccc2ncnc(Oc3cccc(C(=O)Nc4ccccc4)c3)c21 | 24% | 0% | 28% | 0% | 0% | 0% | 9% | 0% | 0% | 11% | 0% | 12% | 2% | 24% | 0% | 0% | 18% | 0% | 0% | 0%
